Measurements as given in PubChem BioAssay (NCI).
This is part of a sample that, as a whole, favours compounds with a hit. Of some 79,000 tested, about 15% had one in any assay. Active and inactive are the calls of the source. Cut-off read from the data, not from the text of the source: active = growth inhibition above about 70%; inactive = the rest.

Assays:
[1] = NCI Yeast Anticancer Drug Screen. Data for the mec2-1 strain (AID 157); conditions: S. cerevisiae mec2-1 strain, hits give high values
Procedure, shortened: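 Vehicle-treated cultures served as reference for growth inhibition of compound-exposed mec2-1 yeast.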

[2] = NCI Yeast Anticancer Drug Screen. Data for the rad14 strain (AID 159);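 note: 0% = growth of vehicle-treated control cultures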; conditions: S. cerevisiae rad14 strain growth inhibition, hits give high values
Procedure, shortened: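 Growth inhibition vs vehicle controls; genetically altered yeast strain (DNA damage repair defect) treated with test compounds.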

[3] = NCI Yeast Anticancer Drug Screen. Data for the sgs1 mgt1 strain (AID 161);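 note: 0% = growth of cultures given vehicle only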; conditions: S. cerevisiae sgs1 mgt1 strain, hits give high values
Procedure, shortened: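 Genetically altered yeast, compound exposure, growth inhibition relative to vehicle.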

[4] = NCI Yeast Anticancer Drug Screen. Data for the CLN2oe strain (AID 163);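 note: 0% = growth of vehicle-only control cultures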; conditions: S. cerevisiae CLN2oe strain, hits give high values
Procedure, shortened: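 Inhibition relative to vehicle-treated yeast is reported. Cells: strain with genetic alteration in cell-cycle control, grown with compound.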

[5] = NCI Yeast Anticancer Drug Screen. Data for the cln2 rad14 strain (AID 165);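 note: 0% = growth equal to vehicle treated cultures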; conditions: S. cerevisiae cln2 rad14 strain, hits give high values
Procedure, shortened: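 Each compound was tested on cln2 rad14 yeast. Inhibition of growth was calculated against vehicle-exposed controls.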

[6] = NCI Yeast Anticancer Drug Screen. Data for the bub3 strain (AID 167); conditions: S. cerevisiae bub3 mutant strain, hits give high values
Procedure, shortened: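 Readout: yeast growth inhibition, expressed relative to vehicle-only wells. The test organism is a mutant strain from a panel with lesions in DNA repair or checkpoint genes.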

[7] = NCI Yeast Anticancer Drug Screen. Data for the wt2 strain (AID 169);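 note: 0% = growth of vehicle-treated yeast cultures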; conditions: S. cerevisiae wt2 strain growth inhibition, hits give high values
Procedure, shortened: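 Inhibition of yeast growth was determined after compound treatment, normalised to controls receiving only vehicle.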

[8] = NCI Yeast Anticancer Drug Screen. Data for the mlh1 strain (AID 171);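 note: 0% = growth of vehicle-treated control cultures of the same strain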; conditions: S. cerevisiae mlh1 strain growth inhibition, hits give high values
Procedure, shortened: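 Vehicle-normalised growth inhibition of a repair- or checkpoint-altered yeast strain following compound treatment.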

[9] = NCI Yeast Anticancer Drug Screen. Data for the sgs1 strain (AID 173);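 note: 0% = growth of vehicle-only control cultures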; conditions: S. cerevisiae sgs1 mutant, hits give high values
Procedure, shortened: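 Screen format: yeast with repair or checkpoint alterations, compound exposure, growth read relative to vehicle.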

[10] = NCI Yeast Anticancer Drug Screen. Data for the mlh1 rad18 strain (AID 175); conditions: S. cerevisiae mlh1 rad18 strain growth inhibition, hits give high values
Procedure, shortened: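 Vehicle-treated cultures served as the reference for growth inhibition in a yeast strain carrying DNA damage repair alterations exposed to each compound.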

[11] = NCI Yeast Anticancer Drug Screen. Data for the rad18 strain (AID 177); conditions: S. cerevisiae rad18 mutant growth inhibition, hits give high values
Procedure, shortened: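 Test articles were incubated with altered yeast defective in DNA damage repair. Results are given as inhibition of growth versus vehicle.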

[12] = NCI Yeast Anticancer Drug Screen. Data for the rad52 strain (AID 147);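 note: 0% = growth of vehicle-treated control cultures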; conditions: S. cerevisiae rad52 mutant growth inhibition, hits give high values
Procedure, shortened: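 Vehicle-treated cultures served as the reference for growth inhibition of compound-exposed yeast bearing a DNA repair mutation.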

[13] = NCI Yeast Anticancer Drug Screen. Data for the wt1 strain (AID 149);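 note: 0% = growth of vehicle-treated wt1 cultures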; conditions: S. cerevisiae wt1 strain (SPY 50644) growth inhibition, hits give high values
Procedure, shortened: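 Growth inhibition read against vehicle controls after compound exposure of the wt1 yeast strain.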

[14] = NCI Yeast Anticancer Drug Screen. Data for the rad50EPP+ strain (AID 151);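 note: 0% = growth of vehicle-treated control cultures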; conditions: S. cerevisiae rad50 mutant strain, hits give high values
Procedure, shortened: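 In this screen, rad50EPP+ yeast were exposed to compounds. Growth inhibition was scored against vehicle-treated controls.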

[15] = NCI Yeast Anticancer Drug Screen. Data for the mgt1 strain (AID 153); conditions: S. cerevisiae mgt1 mutant growth inhibition, hits give high values
Procedure, shortened: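 mgt1 strain exposed; growth vs vehicle control recorded as inhibition.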

[16] = NCI Yeast Anticancer Drug Screen. Data for the rad50 strain (AID 155);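 note: 0% = growth of vehicle-only cultures of the same strain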; conditions: S. cerevisiae rad50 strain growth inhibition, hits give high values
Procedure, shortened: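 Readout: growth inhibition relative to vehicle-treated cultures. Compound exposure was carried out in a genetically defined yeast strain deficient in DNA damage repair.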

[17] = at 5.0 µM (retest, dose inferred, filed as 0.5)
[18] = at 50.0 µM (retest, dose inferred, filed as 5.0)

Measured: growth inhibition

Cc1ccc(S(=O)(=O)NNC(=S)Nc2cccc3ccccc23)cc1
inactive: [1]; at 100.0 µM 4% | [2]; at 1.2 µM -6% | [2]; at 3.7 µM -4% | [2]; at 11.0 µM -8% | [2]; at 33.0 µM -4% | [2]; at 100.0 µM -3% | [3]; [17] -23% | [3]; [18] 41% | [3]; at 50.0 µM 49.6% | [4]; at 1.2 µM -12% | [4]; at 3.7 µM -14% | [4]; at 11.0 µM -18% | [4]; at 33.0 µM -12% | [4]; at 100.0 µM -1% | [5]; [17] -1% | [5]; [18] 17% | [5]; at 50.0 µM 13.4% | [6]; at 1.2 µM -1% | [6]; at 3.7 µM 0% | [6]; [17] -19% | [6]; at 11.0 µM 10% | [6]; at 33.0 µM 14% | [6]; at 50.0 µM 66.5% | [6]; at 100.0 µM 29% | [7]; at 1.2 µM -2% | [7]; at 3.7 µM -1% | [7]; at 11.0 µM 2% | [7]; at 33.0 µM 8% | [7]; at 100.0 µM 7% | [8]; at 1.2 µM 0% | [8]; at 3.7 µM -6% | [8]; at 11.0 µM -2% | [8]; at 33.0 µM 0% | [8]; at 100.0 µM -5% | [9]; at 1.2 µM 2% | [9]; at 3.7 µM 4% | [9]; at 11.0 µM 10% | [9]; at 33.0 µM 18% | [9]; at 100.0 µM 17% | [10]; [17] -8% | [10]; [18] 29% | [10]; at 50.0 µM -1.25% | [11]; at 1.2 µM -1% | [11]; at 3.7 µM -1% | [11]; at 11.0 µM 2% | [11]; at 33.0 µM -4% | [11]; at 100.0 µM 12%
active: [6]; [18] 96%

CC(/C=C/c1ccc2c(c1)OCO2)[N+](=O)[O-] (centres undefined)
active: [12]; at 3.7 µM 93% | [12]; at 11.0 µM 99% | [12]; at 33.0 µM 99% | [12]; at 100.0 µM 99% | [13]; at 3.7 µM 71% | [13]; at 11.0 µM 99% | [13]; at 33.0 µM 100% | [13]; at 100.0 µM 99% | [14]; at 1.2 µM 73% | [14]; at 3.7 µM 94% | [14]; at 11.0 µM 99% | [14]; at 33.0 µM 99% | [14]; at 100.0 µM 99% | [15]; at 11.0 µM 99% | [15]; at 33.0 µM 99% | [15]; at 100.0 µM 99% | [16]; at 3.7 µM 86% | [16]; [17] 86% | [16]; at 11.0 µM 99% | [16]; at 33.0 µM 99% | [16]; [18] 97% | [16]; at 50.0 µM 99.6% | [16]; at 100.0 µM 99% | [1]; at 11.0 µM 100% | [1]; at 33.0 µM 99% | [1]; [18] 99% | [1]; at 50.0 µM 99.7% | [1]; at 100.0 µM 99% | [3]; [18] 98% | [3]; at 50.0 µM 99.5% | [4]; at 11.0 µM 99% | [4]; at 33.0 µM 99% | [4]; at 100.0 µM 99% | [5]; [18] 98% | [5]; at 50.0 µM 99.2% | [6]; at 11.0 µM 99% | [6]; at 33.0 µM 99% | [6]; [18] 98% | [6]; at 50.0 µM 99% | [6]; at 100.0 µM 98% | [7]; at 3.7 µM 97% | [7]; at 11.0 µM 100% | [7]; at 33.0 µM 100% | [7]; at 100.0 µM 100% | [8]; at 11.0 µM 99% | [8]; at 33.0 µM 99% | [8]; at 100.0 µM 99% | [10]; [18] 98% | [10]; at 50.0 µM 99.4% | [11]; at 11.0 µM 99% | [11]; at 33.0 µM 99% | [11]; at 100.0 µM 99%
inactive: [12]; at 1.2 µM 40% | [13]; at 1.2 µM 8% | [15]; at 1.2 µM 1% | [15]; at 3.7 µM 16% | [16]; at 1.2 µM 33% | [1]; at 1.2 µM 4% | [1]; at 3.7 µM 30% | [1]; [17] 2% | [3]; [17] 62% | [4]; at 1.2 µM -1% | [4]; at 3.7 µM 37% | [5]; [17] -13% | [6]; at 1.2 µM 23% | [6]; at 3.7 µM 69% | [6]; [17] 46% | [7]; at 1.2 µM 10% | [8]; at 1.2 µM -2% | [8]; at 3.7 µM 64% | [10]; [17] 66% | [11]; at 1.2 µM 10% | [11]; at 3.7 µM 58%

COc1ccc(OC)c2cc3ccccc3cc12
inactive: [12]; at 1.2 µM 11% | [12]; at 3.7 µM -9% | [12]; at 11.0 µM 6% | [12]; at 33.0 µM 10% | [12]; at 100.0 µM 17% | [13]; at 1.2 µM -19% | [13]; at 3.7 µM -19% | [13]; at 11.0 µM -12% | [13]; at 33.0 µM -8% | [13]; at 100.0 µM -4% | [14]; at 1.2 µM -13% | [14]; at 3.7 µM 7% | [14]; at 11.0 µM 46% | [14]; at 33.0 µM 52% | [14]; at 100.0 µM 60% | [16]; at 1.2 µM -1% | [16]; at 3.7 µM -1% | [16]; [17] 52% | [16]; at 11.0 µM 10% | [16]; at 33.0 µM 17% | [16]; at 100.0 µM 4% | [1]; at 1.2 µM -5% | [1]; at 3.7 µM -11% | [1]; [17] 63% | [1]; at 11.0 µM -6% | [1]; at 33.0 µM 21% | [1]; at 100.0 µM 8% | [2]; at 1.2 µM -4% | [2]; at 3.7 µM -6% | [2]; at 11.0 µM -3% | [2]; at 33.0 µM 4% | [2]; at 100.0 µM 18% | [3]; [17] -24% | [3]; [18] 27% | [4]; at 1.2 µM 12% | [4]; at 3.7 µM 14% | [4]; at 11.0 µM 16% | [4]; at 33.0 µM 19% | [4]; at 100.0 µM 3% | [5]; [17] 46% | [5]; [18] 51% | [5]; at 50.0 µM 39.6% | [6]; at 1.2 µM 22% | [6]; at 3.7 µM 8% | [6]; [17] 36% | [6]; at 11.0 µM 22% | [6]; at 33.0 µM 33% | [6]; [18] 64% | [6]; at 100.0 µM 32% | [7]; at 1.2 µM -23% | [7]; at 3.7 µM -28% | [7]; at 11.0 µM -16% | [7]; at 33.0 µM -8% | [7]; at 100.0 µM 9% | [8]; at 1.2 µM 14% | [8]; at 3.7 µM 9% | [8]; at 11.0 µM 8% | [8]; at 33.0 µM 20% | [8]; at 100.0 µM 19% | [9]; at 1.2 µM -12% | [9]; at 3.7 µM -12% | [9]; at 11.0 µM -5% | [9]; at 33.0 µM -1% | [9]; at 100.0 µM 7% | [10]; [17] 48% | [11]; at 1.2 µM 5% | [11]; at 3.7 µM 4% | [11]; at 11.0 µM 21% | [11]; at 33.0 µM 24% | [11]; at 100.0 µM 50%
active: [16]; [18] 81% | [16]; at 50.0 µM 74.3% | [1]; [18] 87% | [1]; at 50.0 µM 85.2% | [3]; at 50.0 µM 73.1% | [6]; at 50.0 µM 89.7% | [10]; [18] 81% | [10]; at 50.0 µM 70.2%
